Laboratory results: PubChem BioAssay (NCATS)
Results filed as inconclusive are left out. A number with no mark means an inactive call. Calls of active or inactive are those of the source. The call rests on the fitted dose curve; in most records, active means well fitted curve in the direction sought with a large enough effect; inconclusive means small, poorly fitted or top-dose-only effect, or another doubt; inactive means no such curve, though single readings can be large; an effect the other way counts as inactive or inconclusive.

Legend:
[1] = BET inhibitor-based combinations targeting novel dependencies in MECOM-rearranged (r) AML: SET-2 cell line (AID 2202231); settings: SET-2 AML cells viability, CellTiter-Glo luminescence, 48 h; viability: hits give low values, concentration not given here; further: nearly all actives have a fitted effect of over 35% in size;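 on viability: plate controls were DMSO treated cells for no effect and wells without cells for full effect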
Procedure, shortened: (§1)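 AML cell lines seeded at 500 cells/well, treated with 11-point dose curves for 48 h. Viability by CellTiter-Glo luminescence, normalised to DMSO and empty wells; activity expressed as AUC and per-cell-line Z-transformed AUC.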

[2] = BET inhibitor-based combinations targeting novel dependencies in MECOM-rearranged (r) AML: OCI-AML3 cell line (AID 2202232); settings: Potency: OCI-AML3 viability; further: nearly all actives have a fitted effect of over 35% in size;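 on viability (% of control): series mostly up to about 46 µM; plate controls were DMSO vehicle wells for no effect and wells without cells for full effect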
Procedure, shortened: as §1

[3] = BET inhibitor-based combinations targeting novel dependencies in MECOM-rearranged (r) AML: MV-4-11 cell line (AID 2202233); further: nearly all actives have a fitted effect of over 45% in size;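 on viability, % of control: plate controls were DMSO for no effect and blank wells for full effect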
Procedure, shortened: (§2)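 Cells at 500/well were exposed for 48 hr to MIPE v5.0 drugs as 11-point dose curves. Viability was read by CellTiter-Glo luminescence and normalized to DMSO and empty-well controls. Activity was expressed as AUC and per-cell-line Z-AUC.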

[4] = BET inhibitor-based combinations targeting novel dependencies in MECOM-rearranged (r) AML: HNT-34 cell line (AID 2202234); further: nearly all actives have a fitted effect of over 35% in size;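 on viability (% of control): plate controls were vehicle wells for no effect and cell-free wells for full effect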
Procedure, shortened: as §2

[5] = BET inhibitor-based combinations targeting novel dependencies in MECOM-rearranged (r) AML: UCSD-AML1 cell line (AID 2202235); further: nearly all actives have a fitted effect of over 40% in size;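 on viability (% of control): series mostly up to about 46 µM; plate controls were DMSO vehicle wells for no effect and blank wells for full effect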
Procedure, shortened: as §2

[6] = BET inhibitor-based combinations targeting novel dependencies in MECOM-rearranged (r) AML: AML-191 cell line (AID 2202236; further: nearly all actives have a fitted effect of over 35% in size;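 on viability (% of control): plate controls were vehicle wells for no effect and wells without cells for full effect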)
Procedure, shortened: as §1

[7] = BET inhibitor-based combinations targeting novel dependencies in MECOM-rearranged (r) AML: AML-194 cell line (AID 2202237; further: nearly all actives have a fitted effect of over 40% in size;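 on viability (% of control): plate controls were vehicle wells for no effect and wells without cells for full effect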)
Procedure, shortened: as §1
Potency means the concentration at half of the fitted maximal effect.

SMILES	viability [1]	Potency [2]	Potency [3]	Potency [4]	Potency [5]	Potency [6]	Potency [7]	Potency [1]	viability (% of control) [2]	viability, % of control [3]	viability (% of control) [4]	viability (% of control) [5]	viability (% of control) [6]	viability (% of control) [7]
CC(=O)N[C@H]1CSSC[C@@H](C(N)=O)NC(=O)[C@H](C(C)C)NC(=O)[C@H](C)NC(=O)[C@H](Cc2cnc[nH]2)NC1=O	113%	inactive	inactive	inactive	inactive	inactive	inactive	–	–	–	–	–	–	–
C=CC(=O)Nc1cccc(Oc2nc(Nc3ccc(N4CCN(C)CC4)c(F)c3)nc3[nH]ccc23)c1	–	8330 nM (active)	742 nM (active)	1320 nM (active)	4680 nM (active)	5900 nM (active)	6610 nM (active)	14800 nM (active)	–	–	–	–	–	–
C[C@@H](Oc1ccc2[nH]nc(/C=C/c3cnn(CCO)c3)c2c1)c1c(Cl)cncc1Cl	–	8330 nM (active)	296 nM (active)	662 nM (active)	1050 nM (active)	833 nM (active)	934 nM (active)	1050 nM (active)	–	–	–	–	–	–
COC(=O)c1ccc([C@H]2c3[nH]c4ccccc4c3C[C@H](C(=O)OC)N2C(=O)CCl)cc1	–	105 nM (active)	833 nM (active)	93.4 nM (active)	166 nM (active)	132 nM (active)	105 nM (active)	93.4 nM (active)	–	–	–	–	–	–
C[C@@H]1C(=O)OC2[C@H](O)[C@]34[C@H]5C[C@@H](C(C)(C)C)[C@]36[C@@H](OC(=O)[C@@H]6O)O[C@@]4(C(=O)O5)[C@]21O (stereo partly specified)	115%	inactive	inactive	inactive	inactive	inactive	inactive	–	–	–	–	–	–	–
CCCc1cc(C(=O)N[C@H](Cc2ccc(-c3cccc(OC(F)(F)F)c3)nc2)C(=O)N[C@@H]2CCNC2)sc1C	–	20900 nM (active)	9340 nM (active)	11800 nM (active)	10500 nM (active)	16600 nM (active)	14800 nM (active)	20900 nM (active)	–	–	–	–	–	–
CCCCCN(C)CCC(O)(P(=O)(O)O)P(=O)(O)O	124%	–	–	–	–	–	–	–	118% [at 5.12 µM]	131% [at 5.12 µM]	109% [at 5.12 µM]	109% [at 5.12 µM]	111% [at 5.12 µM]	115% [at 5.12 µM]
N=C(N)c1ccc(OCCCCCOc2ccc(C(=N)N)cc2)cc1	–	8330 nM (active)	13200 nM (active)	26300 nM (active)	23500 nM (active)	18600 nM (active)	20900 nM (active)	20900 nM (active)	–	–	–	–	–	–
CO[C@@H]1[C@@H](O)[C@H](O)[C@@H](n2c3c(Cl)cccc3c3c4c(c5c6cccc(Cl)c6[nH]c5c32)C(=O)NC4=O)O[C@H]1CO	–	1320 nM (active)	934 nM (active)	590 nM (active)	1050 nM (active)	2350 nM (active)	1320 nM (active)	1320 nM (active)	–	–	–	–	–	–
CC(=O)N[C@H]1[C@H](O[C@@H]2c3ccc(c(Cl)c3)Oc3cc4cc(c3O[C@@H]3O[C@H](CO)[C@@H](O)[C@H](O)[C@H]3NC(=O)CCCCCCCC(C)C)Oc3ccc(cc3Cl)C[C@H]3NC(=O)[C@H](N)c5ccc(O)c(c5)Oc5cc(O)cc(c5)[C@H](NC3=O)C(=O)N[C@H]4C(=O)N[C@H]3C(=O)N[C@@H]2C(=O)N[C@@H](C(=O)O)c2cc(O)cc(O[C@H]4O[C@H](CO)[C@@H](O)[C@H](O)[C@@H]4O)c2-c2cc3ccc2O)O[C@H](CO)[C@@H](O)[C@@H]1O	113%	inactive	inactive	inactive	inactive	inactive	inactive	–	–	–	–	–	–	–
N=C1CCCN1Cc1[nH]c(=O)[nH]c(=O)c1Cl	111%	inactive	inactive	inactive	inactive	inactive	inactive	–	–	–	–	–	–	–
COc1cc2c(cc1OC)CN(CCc1ccc(-n3nnc(-c4cc(OC)c(OC)cc4NC(=O)c4cc(=O)c5ccccc5o4)n3)cc1)CC2	116%	–	–	–	–	–	–	–	94.2% [at 0.315 µM]	93.2% [at 0.315 µM]	93.8% [at 0.315 µM]	106% [at 0.315 µM]	99.1% [at 0.315 µM]	95.7% [at 0.315 µM]
C[C@]1(C(=O)N(CCCC(=O)O)Cc2cccc(Cl)c2)CCN1C(=O)c1csc2ccccc12	108%	inactive	inactive	inactive	inactive	inactive	inactive	–	–	–	–	–	–	–
CN1N=C(N)c2cn([C@@H]3O[C@H](COP(=O)(O)O)[C@@H](O)[C@@H]3O)c3ncnc1c23	–	1320 nM (active)	525 nM (active)	468 nM (active)	1180 nM (active)	2350 nM (active)	1660 nM (active)	2630 nM (active)	–	–	–	–	–	–
C[C@@H]1[C@H](O)[C@@H](C)/C=C/C=C/C=C/C=C/C=C/C=C/C=C/[C@H](O[C@@H]2O[C@H](C)[C@@H](O)[C@H](N)[C@@H]2O)C[C@@H]2O[C@](O)(C[C@@H](O)C[C@@H](O)[C@H](O)CC[C@@H](O)C[C@@H](O)CC(=O)O[C@H]1C)C[C@H](O)[C@H]2C(=O)O	112%	inactive	23500 nM (active)	inactive	inactive	inactive	inactive	–	–	–	–	–	–	–
C[C@H]1[C@H](C)CC[C@]2(C(=O)O)CC[C@]3(C)C(=CC[C@@H]4[C@@]5(C)CC[C@H](O)C(C)(C)[C@@H]5CC[C@]43C)[C@H]12	102%	inactive	inactive	inactive	inactive	inactive	inactive	–	–	–	–	–	–	–
O=C(O)/C(S)=C/c1ccc(I)cc1	112%	inactive	inactive	inactive	inactive	inactive	inactive	–	–	–	–	–	–	–
C=CCNc1c(O)cc2c(O)c1C[C@@H](C)C[C@H](OC)[C@H](O)[C@@H](C)/C=C(/C)[C@H](OC(N)=O)[C@@H](OC)/C=C\C=C(\C)C(=O)N2	–	742 nM (active)	148 nM (active)	4170 nM (active)	1320 nM (active)	5900 nM (active)	3320 nM (active)	4680 nM (active)	–	–	–	–	–	–
